{"source": "paper PMC4336329", "about": "(PLoS ONE, 2015)", "note": "Hit rate of the full screen: of about 310,000 compounds, about 14,000 (4.5%) showed an effect of 50% or more. The effect is printed as a negative number. The entries come from a sample that favours strong results as a whole.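 Further: peak tail current of the secondary pulse compared with the same well before compound.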", "data": [{"target": "human ether-à-go-go-related gene (hERG) potassium channel (human, UniProt Q12809)", "sequence (Q12809 whole entry, looked up)": "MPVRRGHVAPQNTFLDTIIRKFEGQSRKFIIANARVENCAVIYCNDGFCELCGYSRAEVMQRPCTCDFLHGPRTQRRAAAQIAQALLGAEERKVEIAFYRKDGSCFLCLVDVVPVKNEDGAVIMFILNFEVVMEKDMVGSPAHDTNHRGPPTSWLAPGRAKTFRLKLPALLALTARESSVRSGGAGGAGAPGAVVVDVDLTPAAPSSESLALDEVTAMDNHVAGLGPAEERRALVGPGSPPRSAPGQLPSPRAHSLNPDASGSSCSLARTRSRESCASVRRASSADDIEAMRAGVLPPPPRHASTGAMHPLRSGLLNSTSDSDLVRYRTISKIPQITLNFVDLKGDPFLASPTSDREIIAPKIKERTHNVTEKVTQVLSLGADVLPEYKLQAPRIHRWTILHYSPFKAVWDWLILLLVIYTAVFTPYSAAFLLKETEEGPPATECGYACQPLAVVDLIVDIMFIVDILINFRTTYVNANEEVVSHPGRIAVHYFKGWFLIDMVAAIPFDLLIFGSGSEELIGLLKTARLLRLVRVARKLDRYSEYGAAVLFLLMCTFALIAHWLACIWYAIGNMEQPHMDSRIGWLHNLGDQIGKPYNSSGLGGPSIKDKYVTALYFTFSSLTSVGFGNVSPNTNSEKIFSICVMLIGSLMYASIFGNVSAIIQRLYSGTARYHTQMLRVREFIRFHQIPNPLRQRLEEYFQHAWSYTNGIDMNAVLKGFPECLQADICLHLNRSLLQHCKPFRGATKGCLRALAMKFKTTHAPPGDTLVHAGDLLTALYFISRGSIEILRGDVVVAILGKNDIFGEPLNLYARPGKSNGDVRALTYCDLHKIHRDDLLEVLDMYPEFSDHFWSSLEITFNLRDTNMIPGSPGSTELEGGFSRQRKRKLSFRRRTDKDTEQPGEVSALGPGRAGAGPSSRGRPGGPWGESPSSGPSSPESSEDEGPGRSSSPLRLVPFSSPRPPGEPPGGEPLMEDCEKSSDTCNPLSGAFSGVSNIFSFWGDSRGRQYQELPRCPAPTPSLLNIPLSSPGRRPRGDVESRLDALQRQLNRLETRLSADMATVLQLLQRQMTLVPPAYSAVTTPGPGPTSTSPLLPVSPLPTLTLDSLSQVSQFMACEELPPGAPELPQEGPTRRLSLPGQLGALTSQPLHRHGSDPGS", "experiment": "primary screen, population patch clamp on CHO cells stably expressing hERG; higher = less effect of the substance", "units": {"hERG current change (%, negative = inhibition) at 10uM": "%"}, "values": [{"smiles": "CS(=O)(=O)c1ccc(C(=O)NCC2(N3CCCCC3)CCCCC2)cc1", "hERG current change (%, negative = inhibition) at 10uM": -11}, {"smiles": "Cc1cc(C)c2nc(N3CCC(C(=O)N4CCN(c5ncccn5)CC4)CC3)sc2c1", "hERG current change (%, negative = inhibition) at 10uM": -0.141}, {"smiles": "COc1ccc2c(c1)C=C(CN1CCN(Cc3ccccc3C)C(CCO)C1)CO2", "note": "(centres unmarked)", "hERG current change (%, negative = inhibition) at 10uM": -25.6}, {"smiles": "CN1CCN(c2ccc(NC(=O)COc3cccc4ccccc34)cc2)CC1", "hERG current change (%, negative = inhibition) at 10uM": -65.4}, {"smiles": "O=C(NC1CC1)c1ccc(-c2nc3ccccc3s2)s1", "hERG current change (%, negative = inhibition) at 10uM": 10.7}, {"smiles": "CC(C)(C)c1cc(CP(=O)(c2ccccc2)c2ccccc2)cc(C(C)(C)C)c1O", "hERG current change (%, negative = inhibition) at 10uM": 14.7}, {"smiles": "COc1ccc(C2c3c(ncn(CCCO)c3=N)Oc3ccc4ccccc4c32)cc1", "note": "(centres unmarked)", "hERG current change (%, negative = inhibition) at 10uM": -33.9}, {"smiles": "OCCN1CCN(c2nc(-c3ccccc3)c3cc(Cl)ccc3n2)CC1", "hERG current change (%, negative = inhibition) at 10uM": -26.2}, {"smiles": "Nc1nc(SCCO)[nH]c(=O)c1NC(=O)c1ccc(Br)o1", "hERG current change (%, negative = inhibition) at 10uM": 23.8}, {"smiles": "O=C(Cc1ccc(Cl)c(Cl)c1)N/N=C/c1cccnc1", "hERG current change (%, negative = inhibition) at 10uM": -40}, {"smiles": "O=C(/C=C/c1ccc(Cl)cc1)N1CCOCC1", "hERG current change (%, negative = inhibition) at 10uM": 9.65}, {"smiles": "Cc1ccc(S(=O)(=O)NC(CCc2ccccc2)CC(=O)C(C)(C)C)cc1", "note": "(centres unmarked)", "hERG current change (%, negative = inhibition) at 10uM": -0.463}, {"smiles": "Cc1cc(C)n(-c2nc(NCC3CCCO3)c3c4c(sc3n2)COC(C)(C)C4)n1", "note": "(centres unmarked)", "hERG current change (%, negative = inhibition) at 10uM": -20.2}, {"smiles": "COc1ccc(N2CCN(C(=O)c3cccc(Cn4cc(Cl)cn4)c3)CC2)cc1", "hERG current change (%, negative = inhibition) at 10uM": -48}, {"smiles": "Fc1ccc(NC(=S)NCCc2ccc(Cl)cc2)cc1", "hERG current change (%, negative = inhibition) at 10uM": 1.47}, {"smiles": "COc1ccc(C(=O)NC(=S)NCc2ccccc2)cc1", "hERG current change (%, negative = inhibition) at 10uM": -0.211}, {"smiles": "COc1ccc(OC)c(NC(=O)C2C(C(=O)O)C3(Cl)C(Cl)=C(Cl)C2(Cl)C3(Cl)Cl)c1", "note": "(centres unmarked)", "hERG current change (%, negative = inhibition) at 10uM": 7.73}, {"smiles": "CCOC(=O)N1CCN(C(=O)c2ccccc2CCc2ccccc2)CC1", "hERG current change (%, negative = inhibition) at 10uM": -59.1}, {"smiles": "COc1ccc(OCc2cc(C(=O)NC(C)Cc3cnccn3)no2)c(Cl)c1", "note": "(centres unmarked)", "hERG current change (%, negative = inhibition) at 10uM": -4.5}, {"smiles": "CC(C)N1CCc2c(sc(NC(=O)c3ccco3)c2C(N)=O)C1.Cl", "hERG current change (%, negative = inhibition) at 10uM": -6.82}, {"smiles": "CN(c1ccc(C(=O)N2CCCCC2)cc1)S(C)(=O)=O", "hERG current change (%, negative = inhibition) at 10uM": 10.6}, {"smiles": "CCOC(=O)CNC(=O)CNC(=O)c1nn(-c2ccc(OC)c(Cl)c2)c(=O)c2ccccc12", "hERG current change (%, negative = inhibition) at 10uM": 2.21}, {"smiles": "CC(C)C(=O)Nc1ccc([N+](=O)[O-])cc1Br", "hERG current change (%, negative = inhibition) at 10uM": -5.22}, {"smiles": "COc1cccc(C(=O)C2CCCN(C3CCOCC3)C2)c1", "note": "(centres unmarked)", "hERG current change (%, negative = inhibition) at 10uM": -50.4}, {"smiles": "O=C(CN1C(=O)c2cccc3cccc1c23)Nc1ccc(S(=O)(=O)N2CCOCC2)cc1", "hERG current change (%, negative = inhibition) at 10uM": -9.06}, {"smiles": "CCOc1ccc(C(=O)NC2CC3CCCC(C2)N3CC(C)C)cc1", "note": "(centres unmarked)", "hERG current change (%, negative = inhibition) at 10uM": -41.1}, {"smiles": "O=[N+]([O-])c1ccc(N2CCN(c3ccc(O)cc3)CC2)cn1", "hERG current change (%, negative = inhibition) at 10uM": -52.8}, {"smiles": "O=C(CN(C(=O)CCC(=O)Nc1ccccn1)c1ccc2c(c1)OCCO2)NCCc1ccccc1", "hERG current change (%, negative = inhibition) at 10uM": 2.29}, {"smiles": "O=C(O)CC(c1cccc(C(F)(F)F)c1)N1CCS(=O)(=O)CC1", "note": "(centres unmarked)", "hERG current change (%, negative = inhibition) at 10uM": 2.42}, {"smiles": "Cc1ncc(CN2CCCC(C(=O)c3cccc(Cl)c3)C2)s1", "note": "(centres unmarked)", "hERG current change (%, negative = inhibition) at 10uM": -13.6}, {"smiles": "Cc1ccc(C2Oc3ccccc3C3=C2C(c2cccs2)n2ncnc2N3)cc1", "note": "(centres unmarked)", "hERG current change (%, negative = inhibition) at 10uM": -7.55}, {"smiles": "COc1ccc(C(=O)N2CCC(O)(c3ccc(Cl)cc3)CC2)cc1OC", "hERG current change (%, negative = inhibition) at 10uM": -51.9}, {"smiles": "COC(=O)c1cn(NC(=O)Cn2nc([N+](=O)[O-])c(Cl)c2C)c(=O)c2ccccc12", "hERG current change (%, negative = inhibition) at 10uM": 18.6}, {"smiles": "C=CCN(CC=C)C(=S)NC(=O)/C=C/c1ccc(C)cc1", "hERG current change (%, negative = inhibition) at 10uM": 8.14}, {"smiles": "CC(=O)c1cc2c(cc1NC(=O)c1cnc(C)cn1)OCO2", "hERG current change (%, negative = inhibition) at 10uM": 4.22}, {"smiles": "O=C(Nc1ccccc1-c1nnn(CC(=O)N2CCCc3ccccc32)n1)c1ccc(Cl)cc1", "hERG current change (%, negative = inhibition) at 10uM": 8.92}, {"smiles": "CC(NC(=O)CCNC(=O)c1ccc(Br)cc1)c1ccc(S(N)(=O)=O)cc1", "note": "(centres unmarked)", "hERG current change (%, negative = inhibition) at 10uM": 15.3}, {"smiles": "Cc1ccc2c(c1)sc(C)[n+]2CCCS(=O)(=O)[O-]", "hERG current change (%, negative = inhibition) at 10uM": 29.7}, {"smiles": "Cc1ccc(C)c(N2N=C(C(=O)Nc3ccccc3N3CCCC3)CCC2=O)c1", "hERG current change (%, negative = inhibition) at 10uM": 3.97}, {"smiles": "O=C(COc1ncnc2ccccc12)Nc1cccc([N+](=O)[O-])c1", "hERG current change (%, negative = inhibition) at 10uM": -2.61}, {"smiles": "Cc1ccc(-n2c(O)c(C=NC3CCS(=O)(=O)C3)c3ccccc3c2=O)c(C)c1", "note": "(centres unmarked)", "hERG current change (%, negative = inhibition) at 10uM": -0.346}, {"smiles": "Clc1ccc(Nc2nc(NCCN3CCOCC3)nc(N3CCOCC3)n2)cc1", "hERG current change (%, negative = inhibition) at 10uM": -56}, {"smiles": "Cc1ccc(C2/C(=C(/O)c3ccccc3)C(=O)C(=O)N2CCN2CCOCC2)o1", "note": "(centres unmarked)", "hERG current change (%, negative = inhibition) at 10uM": -2.22}, {"smiles": "COc1ccc(CCn2c(N3CCOCC3)nc3c2c(=O)[nH]c(=O)n3C)cc1", "hERG current change (%, negative = inhibition) at 10uM": -15.5}, {"smiles": "O=C(Nc1cccc(Cl)c1)N1CCN(C/C=C/c2ccccc2)CC1", "hERG current change (%, negative = inhibition) at 10uM": -68.5}, {"smiles": "COc1cc(NC(=O)C2CCCCC2)c(OC)cc1NC(=O)CN1CCCCC1", "hERG current change (%, negative = inhibition) at 10uM": -12}, {"smiles": "CCS(=O)(=O)c1nc(S(=O)(=O)c2ccc(C)cc2)c(N2CCC3(CC2)OCCO3)s1", "hERG current change (%, negative = inhibition) at 10uM": -35.4}, {"smiles": "NC(=O)C1(N2CCCCC2)CCN(C(=O)c2ccc(C#CC3(O)CCCCC3)cc2)CC1", "hERG current change (%, negative = inhibition) at 10uM": -6.21}, {"smiles": "COc1cc(CNCCc2ccc(F)cc2)ccc1OCc1ccc(Cl)nc1.Cl", "hERG current change (%, negative = inhibition) at 10uM": -68.2}, {"smiles": "COc1cc2c(cc1OC)CN(CC(=O)NC(=O)NC1CCCCC1)CC2", "hERG current change (%, negative = inhibition) at 10uM": 3.28}, {"smiles": "CCN(CC)C(=O)CSc1nnnn1-c1ccc(F)c(Cl)c1", "hERG current change (%, negative = inhibition) at 10uM": -3.28}, {"smiles": "O=C(c1cccc(Cl)c1)N1CCC(=O)N(C(COCc2ccccc2)Cc2ccccc2)CC1", "note": "(centres unmarked)", "hERG current change (%, negative = inhibition) at 10uM": -51.9}, {"smiles": "COCCCn1c(SCC(=O)NC2CCCC2)nnc1-c1ccco1", "hERG current change (%, negative = inhibition) at 10uM": 9.39}, {"smiles": "O=C(CN1CCN(Cc2ccccc2Cl)CC1)N/N=C/C=C/c1ccccc1[N+](=O)[O-]", "hERG current change (%, negative = inhibition) at 10uM": -71.6}, {"smiles": "COc1ccccc1CNC(=O)COC(=O)Cc1ccc(F)cc1", "hERG current change (%, negative = inhibition) at 10uM": 8.81}, {"smiles": "CCC(=O)Oc1ccc(-c2cnc3ccccc3n2)cc1", "hERG current change (%, negative = inhibition) at 10uM": 13.5}]}]}
